Screening data as filed in PubChem BioAssay.
Compounds with a hit are over-represented: about 4.1% of the library has one in this group of screens.
hgDAF12 agonist – H. glycines DAF-12 receptor agonists, primary screen, cell-based, luminescence, HEK293, GAL4 fusion, UAS-luciferase; Nuclear hormone receptor DAF-12 (Heterodera glycines), GAL4 fusion; HEK293 GAL4-hgDAF12 UAS-luciferase reporter, agonist luminescence; normalized to butyrate control; activation, % at 6.8 µM; 1.8% of 370,000 active; AID 687014, 2013;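 active means activation above a cutoff set at the mean of all screened compounds plus 3 SD, cut at about 10% in these data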;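 further: 0% = DMSO wells and 100% = sodium butyrate wells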
hcDAF-12 act – H. contortus DAF-12 nuclear receptor activators, primary screen, cell-based, luminescence, HEK293, lit1-tk-luc reporter | HEK293 hcDAF-12 lit1-tk-luc reporter; 0% DMSO, 100% Δ7-dafachronic acid | activation, % at 6.8 µM | 1.4% of 370,000 active | AID 652067, 2013;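 active means activation above the mean of all tested compounds plus 3 SD, cut at about 5.5% in these data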;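 further: 100% = response to 3 µM Δ7-dafachronic acid high control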
ssDAF-12 act – S. stercoralis DAF-12 nuclear receptor activators, primary screen, cell-based, luminescence, HEK293, GRIP1 co-expression, lit1-tk-luc | activation, % at 6.8 µM | Nuclear hormone receptor DAF-12 (Strongyloides stercoralis) | AID 652126, 2013 | 1% of 370,000 active | HEK293 ssDAF-12/GRIP1 lit1-tk-luc reporter; % of 3 µM dafachronic acid response;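 active means activation above the mean over all tested compounds plus 3 SD, cut at about 0.9% in these data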;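 further: 0% = DMSO-only wells and 100% = 3 µM delta7-dafachronic acid wells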
DAX1 inh-1 – DAX1 (NR0B1) inhibitors on StAR promoter, primary screen, cell-based, luminescence, SF-1 (NR5A1), full-length DAX-1. 1.1% of 370,000 active. inhibition, % at 6.8 µM. HEK293T StAR-luciferase reporter, SF-1/DAX-1 repression relief;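 active means inhibition above the mean over all tested compounds plus 3 SD, cut at about 3.6% in these data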;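 further: 0% = DAX-1 cells with DMSO and 100% = cells lacking DAX-1 with DMSO; higher inhibition means more luminescence from relief of DAX-1 repression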
DAX1 inh-2 – DAX1 (NR0B1) inhibitors, primary screen, cell-based, HEK293, Gal4-DAX1, luciferase luminescence. 0.99% of 340,000 active. HEK293 Gal4-DAX1 luciferase reporter. inhibition, % at 6.75 µM. AID 504766, 2011;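 active means inhibition above the mean over all tested compounds plus 3 SD, cut at about 4.2% in these data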;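 further: 0% = DAX1-transfected cells with DMSO and 100% = empty-vector control cells with DMSO; inhibition shows as a rise in luminescence from relieved DAX1 repression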
hgDAF12 conf – H. glycines DAF-12 receptor agonists, confirmation, cell-based, luminescence, HEK293, GAL4-LBD fusion | HEK293 GAL4-hgDAF12 luciferase reporter, agonist mode; percent of butyrate response | activation, % at 6.8 µM | shares compounds with hgDAF12 agonist | AID 743050, 2013 | 80% of 3,300 active;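 active means mean activation over triplicate wells above the hit cutoff derived from the earlier primary screen, cut at about 11% in these data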;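 further: 0% = DMSO low control and 100% = 2 mM sodium butyrate high control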
LXRb DAF12 ctr – LXR agonists, Gal4 luciferase reporter, confirmation, counter-screen for hgDAF-12 agonist project, cell-based, luminescence, HEK293, H. glycines campaign; shares compounds with hgDAF12 agonist; 24 h; activation, % at 6.8 µM; 3,300 tested, under 10 active;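 active means mean activation of the triplicate above a set limit carried over from the primary screen, none filed active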
Target sequence (P55055 whole entry, looked up, the tested form may be a part): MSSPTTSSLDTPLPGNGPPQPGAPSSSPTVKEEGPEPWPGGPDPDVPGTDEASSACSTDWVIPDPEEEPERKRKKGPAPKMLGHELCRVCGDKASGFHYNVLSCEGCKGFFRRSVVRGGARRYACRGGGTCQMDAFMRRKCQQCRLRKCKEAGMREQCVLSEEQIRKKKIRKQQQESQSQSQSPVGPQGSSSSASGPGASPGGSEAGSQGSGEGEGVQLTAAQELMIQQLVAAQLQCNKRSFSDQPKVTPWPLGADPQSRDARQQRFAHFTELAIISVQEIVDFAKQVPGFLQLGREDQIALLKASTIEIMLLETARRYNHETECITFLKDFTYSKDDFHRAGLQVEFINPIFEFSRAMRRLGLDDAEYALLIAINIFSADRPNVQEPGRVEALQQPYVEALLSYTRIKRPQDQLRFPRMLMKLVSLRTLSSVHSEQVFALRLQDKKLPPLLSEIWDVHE
* marks the source's active call; other numbers are inactive results; . = not tested or not shown.

SMILES	hgDAF12 agonist	hcDAF-12 act	ssDAF-12 act	DAX1 inh-1	DAX1 inh-2	hgDAF12 conf	LXRb DAF12 ctr
Cc1ccc2nc(-c3ccc(NC(=O)CSc4nccc(=O)[nH]4)cc3)sc2c1	14*	5	0	2	2	12*	1
O=C(Nc1ccc2c(c1)CCC2)c1cc(F)cc(F)c1	14*	0	0	4.1*	2	13*	0
CCOC(=O)c1c(C)oc2ccc(O)c(CN3CCCCC3)c12	0	0	-2	0	2	.	.
Cc1cccc(NC(=O)COc2ccc(Br)cc2/C=N/O)c1	15*	5	0	3	1	11*	0
CCOC(=O)N1CCN(C(=O)C[C@H]2C[C@@]3(C(=O)OC)C(=C[C@H](C(C)C)O[C@@H]3C3CC3)N(Cc3ccco3)C2=O)CC1	-2	-2	-1	-1	.	.	.
C(=C\c1ccccc1)/CSc1nnc(COc2ccccc2)n1Cc1ccco1	1	1	-1	-1	.	.	.
Cc1ccc(NC(=O)N2CCC(c3ccccc3)C2)cc1C (stereo unspecified)	15*	3	0	3.6*	5.8*	19*	1
COc1ccccc1/C=C/C(=O)c1ccc(Cl)cc1	4	-1	-1	-1	-1	.	.
O=[N+]([O-])c1ccc(S(=O)(=O)NN=Cc2ccc3c(c2)OCO3)cc1	1	0	-1	0	1	.	.
CC(C)[C@H](NC(=O)OC(C)(C)C)c1cc(C(=O)NCCO)c(N)s1	-3	0	-1	0	.	.	.
CSc1ccc(C=NNC(=O)c2cc(-c3ccc(Cl)cc3)n[nH]2)cc1	4	2	-1	-2	.	.	.
O=C(Nc1cccc([N+](=O)[O-])c1)Nc1ccc2c(c1)OCCO2	13*	4	0	2	3	17*	1
CN1CCN(c2ccc(S(=O)(=O)N3CCCCC3)cc2NC(=O)Cc2c(F)cccc2Cl)CC1	-3	-1	-1	-1	0	.	.
O=C(NCc1ccccc1)C1(C(=O)C2CC2)CC(c2ccccc2C(F)(F)F)=NO1 (stereo unspecified)	1	2	-2	0	.	.	.
O=C(N[C@H](Cc1ccccc1)C(=O)N1CCN(Cc2ccccn2)CC1)[C@H]1O[C@@H](n2ccc(=O)[nH]c2=O)[C@H](O)[C@@H]1O	5	-1	-1	1	.	.	.
C=CCN1C(=O)c2[nH]nc(-c3ccccc3)c2C1c1ccc(C)cc1 (stereo unspecified)	0	0	-1	0	.	.	.
CC(C)Cc1ccc(/C=C/C(=O)N2CCCCC2)cc1	16*	3	0	4.5*	3	14*	0
COc1ccccc1OCC(=O)Nc1nc(C)c(C)s1	14*	2	0	1	2	12*	1
Cc1nnc(SCC(=O)Nc2ccc(-c3nc4ccccc4s3)cc2)s1	20*	6.0*	1	4	3	20*	1
COc1ccc2nc(N(CCN(C)C)C(=O)c3ccc4ncsc4c3)sc2c1	14*	6.0*	0	3.9*	0	19*	1
NS(=O)(=O)c1ccc(C(=O)Nc2ccc(-c3nc4cccnc4s3)cc2)cc1	14*	5	-1	2	2	14*	1
COc1cccc(C(=O)Nc2ccccc2)c1	6	1	-1	1	2	.	.
